Measured values: PubChem BioAssay (NCATS)
“And” between values parts separate entries of the source, which are not always exact repeats. Equal values may be shown once. Inconclusive results are not listed. The source holds several records for some structures; these can differ, active in one and inactive in another. Values without a mark were called inactive. The source made the active and inactive calls. Calls follow the shape of the dose curve; as a rule, active = well fitted inhibition curve with a large enough effect; inconclusive = small, poorly fitted or top-dose-only effect; inactive = flat fitted curve, though single readings scatter.

Key:
[1] = system: CRL-7250; assay: Cytotoxic Profiling of Annotated Libraries Using Quantitative High-Throughput Screening (AID 1296008); conditions: Five cell lines viability, CellTiter-Glo ATP luminescence, 48-72 h; max response: hits give low values; also: potency is read from the fitted curve at half-maximal effect; as to max response: % is scaled to controls: 0 for no effect and ±100 for the full control effect
Procedure, shortened: (§1)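 Cytotoxicity was measured as CellTiter-Glo ATP luminescence, read after 10 min at room temperature. Compound treatment of the cells lasted 48 or 72 hr at 37 degrees Celsius in a qHTS format.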

[2] = system: HEK293; assay: as above; conditions: Five cell lines viability, CellTiter-Glo ATP luminescence, 48-72 h; max response: hits give low values
Procedure, shortened: as §1

[3] = system: HaCat; assay: as above; conditions: Five cell lines viability, CellTiter-Glo ATP luminescence, 48-72 h; max response: hits give low values
Procedure, shortened: as §1

[4] = system: KB-3-1; assay: as above; conditions: Five cell lines viability, CellTiter-Glo ATP luminescence, 48-72 h; max response: hits give low values
Procedure, shortened: as §1

[5] = system: NIH3T3; assay: as above; conditions: Five cell lines viability, CellTiter-Glo ATP luminescence, 48-72 h; max response: hits give low values
Procedure, shortened: as §1

[6] = system: HACAT; assay: qHTS assay to identify novel small-molecules to repurpose for Merkel cell carcinoma treatment (AID 1296009); conditions: MCC and control cell lines, CellTiter-Glo viability, 72 h; at 44.8 µM (top of the series) unless noted
Procedure, shortened: (§2)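 Cell viability measured by CellTiter-Glo following 72 hr compound treatment at 37 degree celsius, with NPC and MIPE libraries tested in 8- and 11-point concentration series.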

[7] = system: JCK; assay: qHTS profiling for inhibitors of Plasmodium falciparum proliferation (AID 504749);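 also: 0% = DMSO vehicle and full inhibition = artemisinin control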; conditions: P. falciparum in erythrocytes, SYBR Green DNA, 72 h; series mostly up to 28.7 µM
Procedure, shortened: (§3)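 In a 72 h erythrocytic culture (37 C, humidified, 5% CO2) at 2.5% hematocrit and 0.3% starting parasitemia, compounds were tested; SYBR Green I in detergent lysis buffer stained parasite DNA overnight.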

[8] = system: N140; assay: as above; conditions: P. falciparum in erythrocytes, SYBR Green DNA, 72 h; series mostly up to 28.7 µM
Procedure, shortened: as §3

[9] = system: P93_24; assay: as above; conditions: P. falciparum in erythrocytes, SYBR Green DNA, 72 h; series mostly up to 28.7 µM
Procedure, shortened: as §3

[10] = system: P94_40; assay: as above; conditions: P. falciparum in erythrocytes, SYBR Green DNA, 72 h; series mostly up to 28.7 µM
Procedure, shortened: as §3

[11] = system: PAD; assay: as above; conditions: P. falciparum in erythrocytes, SYBR Green DNA, 72 h; series mostly up to 28.7 µM
Procedure, shortened: as §3

[12] = system: PC15; assay: as above; conditions: P. falciparum in erythrocytes, SYBR Green DNA, 72 h; series mostly up to 28.7 µM
Procedure, shortened: as §3

[13] = system: PC26; assay: as above; conditions: P. falciparum in erythrocytes, SYBR Green DNA, 72 h; series mostly up to 28.7 µM
Procedure, shortened: as §3

[14] = system: PC49; assay: as above; conditions: P. falciparum in erythrocytes, SYBR Green DNA, 72 h; series mostly up to 28.7 µM
Procedure, shortened: as §3

[15] = system: SC27B; assay: as above; conditions: P. falciparum in erythrocytes, SYBR Green DNA, 72 h; series mostly up to 28.7 µM
Procedure, shortened: as §3

[16] = system: TAB109; assay: as above; conditions: P. falciparum in erythrocytes, SYBR Green DNA, 72 h; series mostly up to 28.7 µM
Procedure, shortened: as §3

[17] = system: TAB113; assay: as above; conditions: P. falciparum in erythrocytes, SYBR Green DNA, 72 h; series mostly up to 28.7 µM
Procedure, shortened: as §3

[18] = system: TAB165; assay: as above; conditions: P. falciparum in erythrocytes, SYBR Green DNA, 72 h; series mostly up to 28.7 µM
Procedure, shortened: as §3

[19] = system: W2; assay: as above; conditions: P. falciparum in erythrocytes, SYBR Green DNA, 72 h; series mostly up to 28.7 µM
Procedure, shortened: as §3

[20] = system: HEK293T; assay: qHTS assay to identify novel small-molecules to repurpose for Merkel cell carcinoma treatment (AID 1296009); conditions: MCC and control cell lines, CellTiter-Glo viability, 72 h; at 44.8 µM (top of the series) unless noted
Procedure, shortened: as §2
Also: nearly all actives have a fitted effect of over 60% in size.

## Cn1c(=O)c(-c2c(Cl)cccc2Cl)cc2cnc(Nc3cccc(C(=O)O)c3)nc21
[1]
  Potency: 1.16 µM (active)
[2]
  Potency: 2.31 µM (active)
  max response: -22.7%
[3]
  outcome: inactive
[4]
  Potency: 4.61 µM (active)
  outcome: inactive
[5]
  max response: 3.27%
  outcome: inactive
[6]
  outcome: inactive

## NS(=O)(=O)c1cc(Cl)c(Cl)c(S(N)(=O)=O)c1
[7]
  outcome: inactive
[8]
  Potency: inactive
[9]
  Potency: inactive
[10]
  Potency: inactive
[11]
  Potency: inactive
[12]
  outcome: inactive
[13]
  Potency: inactive
[14]
  outcome: inactive
[15]
  Potency: inactive
[16]
  Potency: inactive
[17]
  Potency: inactive
[18]
  Potency: inactive
[19]
  Potency: inactive
[1]
  max response: 0.0999%
  outcome: inactive
[2]
  max response: 0.982%
  outcome: inactive
[3]
  max response: -2.36%
  outcome: inactive
[4]
  max response: 1.19% and 6.82% and 0.356%
[5]
  max response: -19% and 0.0909%
[6]
  outcome: inactive
[20]
  outcome: inactive

## C[C@H]1O[C@@H](n2cc(F)c(=O)[nH]c2=O)[C@H](O)[C@H]1O
[1]
  max response: -14.8%
[2]
  Potency: 13.2 µM (active)
[3]
  max response: -27.2%
[4]
  max response: -15.3%

## O=C(O)CCNc1cc(N2CCc3ccccc3CC2)nc(-c2ccccn2)n1
[1]
  max response: -1.59% and -1.08% and -1.74%
[2]
  max response: 1.95% and -5.12%
  outcome: inactive
[3]
  max response: -11.8%
  outcome: inactive
[4]
  max response: -6.65% and -1.07%
  outcome: inactive
[5]
  max response: -1.17% and -17.2% and -11.6%
[6]
  outcome: inactive
[20]
  outcome: inactive

## CNC(=O)c1c(-c2ccc(F)cc2)oc2cc(N(CCO)S(C)(=O)=O)c(C3CC3)cc12
[1]
  Potency: 11.8 µM (active)
  max response: -2.04%
[2]
  outcome: inactive
[4]
  max response: -0.402%
[5]
  max response: -17.1%
[20]
  outcome: inactive

## COc1ccc(-c2ccc3ncc4c(c3c2)n(-c2ccc(N3CCNCC3)c(C(F)(F)F)c2)c(=O)n4C)cn1
[1]
  max response: -103%
[2]
  Potency: 0.0092 µM (active)
  max response: -112%
[3]
  Potency: 3.7 nM (active) and 58 nM (active)
[4]
  Potency: 16.6 nM (active) and 41.1 nM (active)
[5]
  Potency: 0.0053 µM (active)

## Cc1cnc(Nc2cccc(CN3CCOCC3)c2)nc1Nc1cccc(S(=O)(=O)NC(C)(C)C)c1
[1]
  outcome: inactive
[2]
  outcome: inactive
[3]
  max response: -19.2%
  outcome: inactive
[4]
  Potency: 2.31 µM (active)
  max response: 6.82%
[5]
  max response: -17.3%
[6]
  outcome: inactive
[20]
  outcome: inactive

## CCN1C[C@H](C)n2c(c(O)c3c(=O)n(Cc4ccc(F)c(Cl)c4)nc(C(=O)NC)c32)C1=O
[1]
  max response: -6.85%
  outcome: inactive
[3]
  max response: -5.77% and -3.93%
[4]
  max response: 3.26% and 8.63%
  outcome: inactive
[5]
  max response: 0.921% and -1.89%
[20]
  outcome: inactive

## COc1ccc(CCN(C)CCCOc2ccc(S(=O)(=O)c3[nH]c4ccccc4c3C(C)C)cc2)cc1OC
[1]
  outcome: inactive
[2]
  max response: -1.95%
[3]
  max response: -8.82%
[4]
  max response: 5.18%

## CC1CCN(c2cc(N3CCN(C)CC3)ccc2NC(=O)c2cc(C#N)c[nH]2)CC1
[1]
  outcome: inactive
[2]
  max response: 0.425%
[3]
  max response: 2.9%
  outcome: inactive
[4]
  max response: 9% and 4.39%
[5]
  max response: 3.51% and 0.269%
[6]
  outcome: inactive

## Cc1ccccc1C(C(=O)NC1CCCCC1)N(C(=O)CNc1ccc(C#N)cc1)c1cccc(F)c1 (centres undefined)
[1]
  max response: 4.34%
  outcome: inactive
[3]
  max response: -5.11%
  outcome: inactive
[4]
  max response: 5.31%
  outcome: inactive
[5]
  max response: -3.8% and -0.279%
[6]
  outcome: inactive
[20]
  outcome: inactive

## CCn1c(-c2nonc2N)nc2cncc(CNC3CCNCC3)c21
[1]
  Potency: 7.31 µM (active)
[2]
  Potency: 10.5 µM (active) and 2.31 µM (active)
[3]
  max response: -17.9%
  outcome: inactive
[4]
  max response: 3.41% and -9.32%
[6]
  outcome: inactive

## C[C@@]1(C(=O)Nc2ccc(F)nc2)CCCN1c1nc(Nc2cc(C3CC3)[nH]n2)c2cccn2n1
[1]
  Potency: 11.8 µM (active) and 11.6 µM (active)
[2]
  Potency: 3.72 µM (active)
[3]
  max response: -23.7%
[4]
  max response: -30.1%
